The text below walks through data of PubChem BioAssay (EPA / NIEHS).

Read-out in experiment [1]: Vascular endothelial growth factor receptor 2 (Homo sapiens) (UniProt P35968)
As to the kind of experiment: BSK_4H_VEGFRII: BioMAP Diversity Plus: 4H Assay for Vascular endothelial growth factor receptor 2 (VEGFR2) Biomarker Activity (AID 2283031). Conditions: primary human endothelial cells (HUVEC); actives raise or lower the signal. The procedure, abridged: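 Primary human umbilical vein endothelial cells in the BioMAP 4H system were dosed with test chemical, and 24 h later VEGFRII was measured by ELISA. Activity was fitted bidirectionally against DMSO as negative control and baseline.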

Read-out in experiment [2]: Human Leukocyte Antigen - DR isotype (HLADR), HLA-DRA (gene 3122)
Briefly: BSK_BE3C_HLADR: BioMAP Diversity Plus: BE3C Assay for Human Leukocyte Antigen - DR isotype (HLADR) Biomarker Activity (AID 2283032). Conditions: primary human bronchial epithelial cells; actives raise or lower the signal. Summed up: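 Signal came from an ELISA for HLA-DR in human bronchial epithelial primary cells harvested 24 h after treatment; gain- and loss-of-signal fitting used DMSO controls as reference.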

Read-out in experiment [3]: Vascular cell adhesion molecule 1 (VCAM1), VCAM1 (gene 7412)
Briefly: BSK_4H_VCAM1: BioMAP Diversity Plus: 4H Assay for Vascular cell adhesion molecule 1 (VCAM1) Biomarker Activity (AID 2283033).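 Also: cell-surface VCAM-1 protein measured by ELISA.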 To be noted: primary human endothelial cells (HUVEC); actives raise or lower the signal. Summed up: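 Endpoint derived from bidirectional fitting against DMSO controls of VCAM-1 ELISA signal in umbilical vein endothelial cells sampled at 24 h following treatment.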

Read-out in experiment [4]: Interferon-gamma inducible Protein 10 (IP10), CXCL10 (gene 3627)
Briefly: BSK_BE3C_IP10: BioMAP Diversity Plus: BE3C Assay for Interferon-gamma inducible Protein 10 (IP10) Biomarker Activity (AID 2283034). To be noted: primary human bronchial epithelial cells; actives raise or lower the signal. The procedure, abridged: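 Using primary human bronchial epithelial cultures, the assay captures IP-10 by ELISA one day (24 h) after exposure. Parallel SRB staining of total protein flags overt cytotoxicity. Fits run bidirectionally relative to DMSO.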

Read-out in experiment [5]: Monokine induced gamma interferon (MIG), CXCL9 (gene 4283)
Briefly: BSK_BE3C_MIG: BioMAP Diversity Plus: BE3C Assay for Monokine induced gamma interferon (MIG) Biomarker Activity (AID 2283035).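 Also: MIG protein measured by ELISA in BE3C cultures after 24 h of dosing.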 To be noted: primary human bronchial epithelial cells; actives raise or lower the signal. The procedure, abridged: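 MIG level was determined by ELISA after 24 h chemical treatment of primary human bronchial epithelial cells. Values were fitted bidirectionally with DMSO as the negative control and activity baseline.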

Read-out in experiment [6]: Transforming growth factor beta 1 (TGFb1), TGFB1 (gene 7040)
Briefly: BSK_BE3C_TGFb1: BioMAP Diversity Plus: BE3C Assay for Transforming growth factor beta 1 (TGFb1) Biomarker Activity (AID 2283036;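 also: TGF-b1 protein level measured by ELISA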). To be noted: primary human bronchial epithelial cells; actives raise or lower the signal. The procedure, abridged:
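In this human primary bronchial epithelial system, an ELISA quantified TGF-b1 one day after dosing. Endpoint changes in either direction were fitted relative to DMSO.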

Read-out in experiment [7]: Plasminogen activator inhibitor-1 (PAI1), SERPINE1 (gene 5054)
Briefly: BSK_BE3C_PAI1: BioMAP Diversity Plus: BE3C Assay for Plasminogen activator inhibitor-1 (PAI1) Biomarker Activity (AID 2283037). Conditions: primary human bronchial epithelial cells; actives raise or lower the signal. The procedure, abridged:
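PAI-1 biomarker levels in treated human bronchial epithelial cells are determined by ELISA at 24 h. Both increases and decreases relative to DMSO are fitted.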

Read-out in experiment [8]: urokinase plasminogen activator (uPA), PLAU (gene 5328)
Briefly: BSK_BE3C_uPA: BioMAP Diversity Plus: BE3C Assay for urokinase plasminogen activator (uPA) Biomarker Activity (AID 2283038).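 Also: uPA protein level quantified by ELISA in cell cultures; uPA read one day after compound addition.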 Conditions: primary human bronchial epithelial cells; actives raise or lower the signal. The procedure, abridged: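 Human primary bronchial epithelial cells were exposed to chemical for 24 h, then uPA levels were measured by ELISA. Responses were fitted bidirectionally against DMSO as negative control and baseline. Parallel SRB staining of total protein gauged overt cytotoxicity.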

Read-out in experiment [9]: Urokinase-type plasminogen activator receptor (uPAR), PLAUR (gene 5329)
As to the kind of experiment: BSK_BE3C_uPAR: BioMAP Diversity Plus: BE3C Assay for Urokinase-type plasminogen activator receptor (uPAR) Biomarker Activity (AID 2283039).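 Also: cells exposed to compound for one day before measurement.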 To be noted: primary human bronchial epithelial cells; actives raise or lower the signal. Summed up: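 A uPAR ELISA serves as the readout, taken 24 h after treating primary human bronchial epithelial cells. Responses in either direction are fitted against DMSO, which defines baseline activity.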

Read-out in experiment [10]: Tissue plasminogen activator (tPA), PLAT (gene 5327)
As to the kind of experiment: BSK_BE3C_tPA: BioMAP Diversity Plus: BE3C Assay for Tissue plasminogen activator (tPA) Biomarker Activity (AID 2283041).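 As to outcome: tPA level quantified by ELISA one day after compound addition.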 Conditions: primary human bronchial epithelial cells; actives raise or lower the signal. The procedure, abridged:
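Bidirectional curve fitting relative to DMSO defined activity, with tPA detected by ELISA in chemically treated human bronchial epithelial primary cells at 24 hours.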

Read-out in experiment [11]: Interleukin-8 (IL8), CXCL8 (gene 3576)
As to the kind of experiment: BSK_CASM3C_IL8: BioMAP Diversity Plus: CASM3C Assay for Interleukin-8 (IL8) Biomarker Activity (AID 2283042).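 Also: IL-8 protein level quantified by ELISA.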 To be noted: primary human coronary artery smooth muscle cells; actives raise or lower the signal.

Read-out in experiment [12]: Human Leukocyte Antigen - DR isotype (HLADR), HLA-DRA (gene 3122)
Briefly: BSK_CASM3C_HLADR: BioMAP Diversity Plus: CASM3C Assay for Human Leukocyte Antigen - DR isotype (HLADR) Biomarker Activity (AID 2283043).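 Also: cell-surface HLA-DR protein level quantified by ELISA.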 To be noted: primary human coronary artery smooth muscle cells; actives raise or lower the signal.

Read-out in experiment [13]: Macrophage colony-stimulating factor (MCSF), CSF1 (gene 1435)
As to the kind of experiment: BSK_CASM3C_MCSF: BioMAP Diversity Plus: CASM3C Assay for Macrophage colony-stimulating factor (MCSF) Biomarker Activity (AID 2283044).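 Also: M-CSF protein amount quantified by ELISA after 24 h exposure.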 To be noted: primary human coronary artery smooth muscle cells; actives raise or lower the signal.

Read-out in experiment [14]: Low-density lipoprotein receptor (LDLR), LDLR (gene 3949)
As to the kind of experiment: BSK_CASM3C_LDLR: BioMAP Diversity Plus: CASM3C Assay for Low-density lipoprotein receptor (LDLR) Biomarker Activity (AID 2283045).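 Also: LDLR protein level on the cell surface quantified by ELISA.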 Conditions: primary human coronary artery smooth muscle cells; actives raise or lower the signal.

Read-out in experiment [15]: Monocyte Chemoattractant Protein-1 (MCP1), CCL2 (gene 6347)
Briefly: BSK_CASM3C_MCP1: BioMAP Diversity Plus: CASM3C Assay for Monocyte Chemoattractant Protein-1 (MCP1) Biomarker Activity (AID 2283046).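 Also: MCP-1 level quantified by ELISA 24 h after dosing.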 To be noted: primary human coronary artery smooth muscle cells; actives raise or lower the signal.

Experiment [16] can be described thus: BSK_CASM3C_Proliferation: Cell Proliferation Assessment in the BioMAP Diversity Plus: CASM3C Assay (AID 2283047).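 Also: sulforhodamine B total protein stain as relative cell number at 560 nm; sub-confluent cells exposed 48 h before staining; fitted both ways against DMSO so gain or loss of cell number.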 Conditions: primary human coronary artery smooth muscle cells.
Read-out in experiment [17]: Monokine induced gamma interferon (MIG), CXCL9 (gene 4283)
As to the kind of experiment: BSK_CASM3C_MIG: BioMAP Diversity Plus: CASM3C Assay for Monokine induced gamma interferon (MIG) Biomarker Activity (AID 2283048). Conditions: primary human coronary artery smooth muscle cells; actives raise or lower the signal.

Read-out in experiment [18]: serum amyloid A (SAA), SAA1 (gene 6288)
As to the kind of experiment: BSK_CASM3C_SAA: BioMAP Diversity Plus: CASM3C Assay for serum amyloid A (SAA) Biomarker Activity (AID 2283049).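 Also: SAA protein level quantified by ELISA.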 Conditions: primary human coronary artery smooth muscle cells; actives raise or lower the signal.

A short description of experiment [19]: BSK_CASM3C_SRB: Viability Assessment in the BioMAP Diversity Plus: CASM3C Assay (AID 2283050). To be noted: primary human coronary artery smooth muscle cells.
Read-out in experiment [20]: Interleukin-6 (IL6), IL6 (gene 3569)
As to the kind of experiment: BSK_CASM3C_IL6: BioMAP Diversity Plus: CASM3C Assay for Interleukin-6 (IL6) Biomarker Activity for (AID 2283040). To be noted: primary human coronary artery smooth muscle cells; actives raise or lower the signal.

Active and inactive are the calls of the source. The calls were made as follows: active = hit-call score of the fitted dose curve at least 0.9, where 1 is the maximum; inactive = score below 0.9.

As for `COC(=O)c1ccc(O)cc1`, the result in [1], in [2], in experiment [3], in experiment [4], in experiment [5] and in [6] was inactive. The outcome in [7], in [8], in [9], in experiment [10], in [11] and in experiment [12] was inactive. Further, the result in experiment [13], in experiment [14], in experiment [15], in [16], in experiment [17] and in experiment [18] was inactive. The outcome in experiment [19] was inactive.

Take `COc1ccc2c(c1)c(CC(=O)O)c(C)n2C(=O)c1ccc(Cl)cc1`: the outcome in experiment [1], in [2], in experiment [3], in experiment [5], in [6] and in [7] was inactive. Moreover, the result in experiment [8], in [9], in experiment [20], in experiment [10], in experiment [11] and in experiment [12] was inactive. Also, the result in [13], in experiment [14], in experiment [15], in experiment [16], in experiment [17] and in experiment [18] was inactive. Further, the result in experiment [19] was inactive.

Consider `CCCCCCCCCCO`, for which the outcome in experiment [1], in experiment [2], in experiment [3], in experiment [4], in experiment [5] and in [6] was inactive. Besides, the outcome in experiment [7], in [8], in experiment [9], in [20], in [10] and in experiment [11] was inactive. In addition, the result in [12], in experiment [13], in experiment [14], in experiment [15], in experiment [16] and in [17] was inactive. For the same molecule, the result in experiment [18] and in experiment [19] was inactive.

In the case of `COCCOCCOC`, the outcome in experiment [1], in experiment [2], in [3], in experiment [4], in [5] and in experiment [6] was inactive. Besides, the result in experiment [7], in [8], in [9], in experiment [20], in experiment [10] and in experiment [11] was inactive. Besides, the result in experiment [12], in experiment [13], in [14], in [15], in experiment [16] and in experiment [17] was inactive. In addition, the result in [18] and in [19] was inactive.

Take `Cc1oc(-c2ccccc2)nc1CCOc1cccc2c1ccn2CCC(=O)O`: the result in experiment [1], in [3], in experiment [5], in experiment [6], in experiment [7] and in [8] was inactive. Also, the outcome in experiment [9], in experiment [20], in [11], in experiment [12], in experiment [13] and in [14] was inactive. Besides, the outcome in experiment [15], in [16], in experiment [17], in experiment [18] and in [19] was inactive. Besides, the results for the AC50 in [2], in experiment [4] and in experiment [10] were 20.7 µM (active), 26 µM (active) and 20 µM (active), respectively.

Regarding `Nc1nc(N)c2nc(CNc3ccc(C(=O)N[C@@H](CCC(=O)O)C(=O)O)cc3)cnc2n1`, the result in experiment [1], in experiment [2], in experiment [3], in [4], in [5] and in experiment [6] was inactive. In addition, the result in experiment [7], in experiment [8], in experiment [9], in [20], in experiment [10] and in experiment [11] was inactive. For the same molecule, the outcome in experiment [12], in [13], in [14], in experiment [15], in [16] and in experiment [17] was inactive. For the same molecule, the result in experiment [18] and in experiment [19] was inactive.

Take `CCCCCC(=O)O`: the result in experiment [1], in experiment [2], in [3], in experiment [4], in [5] and in experiment [6] was inactive. The outcome in experiment [7], in experiment [8], in experiment [9], in experiment [20], in experiment [10] and in experiment [11] was inactive. Besides, the result in experiment [12], in [13], in [14], in experiment [15], in experiment [16] and in experiment [17] was inactive. Besides, the result in [18] and in experiment [19] was inactive.
